Bcl-B Bim block: inhibitors of Bim-Bcl-B interaction, human | Q9HD36 | bead-based flow cytometry, Bim peptide-Bcl-B binding | inhibition, % at 10 µM | 190,000 tested, 0.073% active | AID 951;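 note: 0% = tracer peptide without compound and 100% = reference inhibitor peptide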
Target sequence (Q9HD36 whole entry, looked up): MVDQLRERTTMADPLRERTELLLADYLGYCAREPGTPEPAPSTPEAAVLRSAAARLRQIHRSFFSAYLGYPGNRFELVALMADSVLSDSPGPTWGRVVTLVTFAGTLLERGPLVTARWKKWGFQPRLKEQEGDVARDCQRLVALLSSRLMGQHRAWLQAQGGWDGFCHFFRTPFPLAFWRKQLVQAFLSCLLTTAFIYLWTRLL
Bim-Bcl-XL: inhibitors of Bim-Bcl-XL interaction, human; Bim peptide-Bcl-XL binding, bead flow cytometry, fluorescence; inhibition, % at 10 µM; 190,000 tested, 0.04% active; Q07817
Bcl-xL primary: blocks human Bcl-xL binding to Bim BH3 peptide | Q07817 | GST-Bcl-xL / FITC-Bim BH3 peptide fluorescence polarization | inhibition, % at 10.9 µM | 320,000 tested, 0.7% active;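 active = inhibition above the mean of all tested compounds plus 3 SD, cutoff set per campaign, cut at about 30% in these data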;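 note: 0% = DMSO wells and 100% = unlabeled Bim-BH3 peptide competitor; inhibitors lower millipolarization by displacing the labeled peptide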
Bim-Bcl-2: inhibitors of Bim-Bcl-2 interaction, human | P10415 | Bead-based flow cytometry, Bim peptide-Bcl-2 binding | inhibition, % at 10 µM | 190,000 tested, 0.06% active; in the data active = inhibition above about 40%;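 note: 0% = no compound wells with probe peptide and 100% = reference peptide inhibitor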
Bcl-W Bim block: inhibitors of Bim-Bcl-W interaction, human | 190,000 tested, 0.02% active | inhibition, % at 10 µM | bead-based flow cytometry, Bim peptide-Bcl-W binding | Q92843 | AID 952;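 note: 0% = bound tracer without compound and 100% = peptide blocker; higher means less fluorescent Bim peptide bound to Bcl-W beads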
Target sequence (Q92843 whole entry, looked up): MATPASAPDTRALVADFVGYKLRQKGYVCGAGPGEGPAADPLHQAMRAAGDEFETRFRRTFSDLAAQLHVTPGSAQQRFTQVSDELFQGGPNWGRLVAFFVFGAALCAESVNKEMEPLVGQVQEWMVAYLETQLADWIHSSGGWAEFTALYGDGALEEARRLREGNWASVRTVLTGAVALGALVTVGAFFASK
Bfl-1 Bim block: disrupts Bim binding to human Bfl-1 | inhibition, % at 10 µM | Q16548 | 190,000 tested, 0.12% active | Bead-based flow cytometry, Bim-Bfl-1 binding inhibition;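 note: 0% = wells without compound plus tracer and 100% = blocker peptide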
Target sequence (Q16548 whole entry, looked up): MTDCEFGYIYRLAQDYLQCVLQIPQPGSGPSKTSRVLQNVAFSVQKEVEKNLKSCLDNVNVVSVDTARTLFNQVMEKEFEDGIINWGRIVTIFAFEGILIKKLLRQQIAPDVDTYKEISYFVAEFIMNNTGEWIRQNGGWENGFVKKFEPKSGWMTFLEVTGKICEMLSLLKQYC
* marks the source's active call; other numbers are inactive results; x = not tested or not shown; + = active, no number. Shown are actives, neighbours in structure and some others; about 0.81% of the full set was active somewhere. Cut-off read from the data, not from the text of the source, unless noted: active = inhibition above about 40%.

SMILES	Bcl-B Bim block	Bim-Bcl-XL	Bcl-xL primary	Bim-Bcl-2	Bcl-W Bim block	Bfl-1 Bim block
COc1ccccc1NC(=O)CSc1ccc2nnc(CCNC(=O)c3ccccc3)n2n1	x	x	-0.3	x	x	x
COc1ccccc1-c1nnc(SCC(=O)NNC(=O)c2ccccc2F)n1C	x	x	-0.5	x	x	x
CC1(C)CC(=O)C2=C(C1)OC(N)=C(C#N)C2c1ccccc1[N+](=O)[O-] (configuration not stated)	-5.0	-3.0	164.6*	-2.0	-2.0	-7.0
COc1ccccc1C(=O)Nc1ccnn1C1CCN(C)CC1	x	x	0.6	x	x	x
Cc1ccc(S(=O)(=O)c2c(N)n(Cc3ccco3)c3nc4ccccc4nc23)cc1C	-4.0	-4.0	31.7*	-3.0	-2.0	-6.0
COc1ccc2c(c1)cc(C(=O)N[C@@H](Cc1ccccc1)C(=O)O)n2C	x	x	25.5	x	x	x
CCCCn1c(N)c(N(CCC(C)C)C(=O)C2CCCC2)c(=O)[nH]c1=O	x	x	-0.9	x	x	x
O=C(c1ccc(CNS(=O)(=O)c2ccc(Br)cc2)cc1)N1CCCCCC1	x	x	-0.7	x	x	x
CN1CCN(/N=C/c2ccc(-c3ccccc3)cc2)CC1	-1.0	1.0	5.0	0.0	0.0	0.0
CC(=O)c1cccc(S(=O)(=O)N2CCn3cccc3C2C)c1 (configuration not stated)	x	x	33.2*	x	x	x
O=C(C1=C(O)C(=O)N(c2nccs2)C1c1ccccc1)c1cc2ccccc2o1 (configuration not stated)	x	x	185.3*	x	x	x
CC(C)c1nnc(N2C(=O)C(O)=C(C(=O)c3cccs3)C2c2ccccc2)s1 (configuration not stated)	-6.0	-3.0	x	0.0	0.0	-2.0
Cc1ccc(Sc2cc(C(=O)NCCCN(C)C)c3ccccc3n2)cc1	x	x	78.0*	x	x	x
Cc1cc(C)cc(NC(=S)N2CCC(NC(=O)c3ccccc3C)CC2)c1	-7.0	-1.0	2.3	0.0	-1.0	-4.0
COc1ccccc1OCC(=O)OCC(=O)Nc1sccc1C(N)=O	-4.0	-4.0	6.8	-3.0	-2.0	1.0
O=C(Cc1ccccc1)N/N=C/c1cccn1-c1ccc([N+](=O)[O-])cc1	50.0*	25.0	0.8	31.0	26.0	21.0
O=S1(=O)N=C(N(CCO)/N=C/c2ccc(Cl)cc2)c2ccccc21	x	x	12.9	x	x	x
Cc1ccc(SCc2c(-c3ccccc3)nn(C)c2Cl)cc1	2.0	4.0	-2.0	3.0	1.0	0.0
CCC(=O)NCCn1c(C)cc2ccccc21	-3.0	-2.0	19.3	-4.0	2.0	-8.0
CC1(C)Cc2c(sc(N)c2C#N)C(C)(C)N1	-29.0	-11.0	6.1	-5.0	-4.0	-2.0
Cc1c2cnn(CC(=O)Nc3c(F)c(F)cc(F)c3F)c(=O)c2c(C)n1Cc1ccccc1F	-2.0	-3.0	35.3*	-5.0	-4.0	-6.0
CC1=C(C(=O)Nc2ccccc2)C(c2ccccc2[N+](=O)[O-])NC(=O)N1 (configuration not stated)	-1.0	1.0	35.7*	0.0	2.0	-2.0
CC(C(=O)O)c1ccc(C(=O)c2ccccc2)s1 (configuration not stated)	x	x	-2.5	x	x	x
NS(=O)(=O)c1ccc(CCNC(=O)c2ccc[nH]c2=S)cc1	x	x	12.7	x	x	x
CCOc1ccc(/C=C2/SC(=O)NC2=S)cc1	-8.0	-10.0	48.2*	1.0	-4.0	0.0
SMILES	Bcl-B Bim block	Bim-Bcl-XL	Bcl-xL primary	Bim-Bcl-2	Bcl-W Bim block	Bfl-1 Bim block
COc1ccc(C2C(C(=O)c3cccs3)=C(O)C(=O)N2c2nncs2)cc1 (configuration not stated)	-1.0	0.0	139.4*	-3.0	3.0	-10.0
CCN1c2ccccc2N(C)C1(C)c1ccccc1 (configuration not stated)	-1.0	-1.0	88.0*	-5.0	-1.0	-14.0
O=C(c1ccccc1C(=O)N1CCN(c2ccccc2)CC1)N1CCN(c2ccccc2)CC1	-2.0	-2.0	46.1*	0.0	-6.0	-1.0
Cc1ccc(O)c(NC2=C(Cl)C(=O)N(Cc3ccccc3)C2=O)c1	22.0	35.0	x	37.0	51.0*	58.0*
CN(C)c1ccc(/C=C/C(=O)c2cccc(Br)c2)cc1	-37.0	-5.0	46.1*	-7.0	-11.0	4.0
N=c1c(C(=O)NCc2ccco2)cc2c(=O)n3ccccc3nc2n1C1CCCC1	x	x	54.4*	x	x	x
Cc1cc([N+](=O)[O-])ccc1N1C(=O)c2ccc(C(=O)Nc3ccccc3C(=O)O)cc2C1=O	x	x	5.3	x	x	x
COc1ccccc1C(=O)Nc1ccnn1C1CCN(C2CCSCC2)CC1	x	x	42.2*	x	x	x
Cc1ccc2c(c1)c1nc3ccccc3nc1n2C	x	x	58.1*	x	x	x
COc1ccccc1NC(=O)C1=C(C)NC(=O)NC1c1ccccc1[N+](=O)[O-] (configuration not stated)	-2.0	0.0	14.4	4.0	2.0	-1.0
N#CC1(C#N)COC23CCCCC2C1(C#N)C(=N)O3 (configuration not stated)	0.0	1.0	68.3*	3.0	0.0	0.0
O=C(NCC1CCCO1)c1cc(-c2ccco2)nc2ccccc12 (configuration not stated)	0.0	3.0	54.7*	6.0	3.0	2.0
CN(C)c1ccc(C(=O)/C=C/c2cccnc2)cc1	x	x	-7.2	x	x	x
C=C(C)CCC(C)N1CCC(n2nccc2NC(=O)CCCc2ccccc2)CC1 (configuration not stated)	x	x	6.7	x	x	x
COC(=O)[C@H]1[C@H]2C[C@@H]3c4[nH]c5cc(OC)ccc5c4CCN3C[C@H]2C[C@@H](OC(=O)c2cc(OC)c(OC)c(OC)c2)[C@@H]1OC	x	x	6.3	x	x	x
CCCC(=NC(C)CC)C1=C(O)CC(c2ccccc2)CC1=O (configuration not stated)	x	x	-1.3	x	x	x
CC1(OC(=O)c2cccs2)C(=O)C=C2C=C(C3CC3)OC=C2C1=O (configuration not stated)	x	x	26.7	x	x	x
CN(C)c1ccc(/C=N/N(CCC(=O)NC(C)(C)C)C2=NS(=O)(=O)c3ccccc32)cc1	x	x	7.1	x	x	x
Cc1ccccc1COC(=O)c1nn(-c2ccccc2)nc1N	4.0	0.0	-0.1	0.0	1.0	5.0
CC(C)CCn1c(SCC(=O)NC2CC2)nc2cc(Cl)ccc2c1=O	x	x	0.9	x	x	x
CCOC(=O)c1ccc(NC(=O)CC2S/C(=N/N=C/c3c[nH]c4ccccc34)NC2=O)cc1 (configuration not stated)	x	x	0.5	x	x	x
